Our source for the growth values is PubChem BioAssay (NCI).

Among the test systems are T-47D breast; BT-549 breast; MDA-MB-435 melanoma; SW-620 colon; MCF7 breast; HCT-116 colon; HCC-2998 colon; KM12 colon.
What all share (test): NCI-60 one-dose screen, 48 h (100 = growth as untreated, 0 = no growth, -100 = all killed)
Common to all, as to conditions: 10 µM unless noted

Each structure is given as a SMILES string. Compounds without any hit were thinned out: in the full panel of roughly 83,000, 20% have a hit.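 Growth was measured after 48 h exposure to one concentration of compound in 96-well plates. Values under 10 count as active.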 Values without a mark were called inactive. Calls of active or inactive are those of the source.

Consider `Cn1cc(-c2nnc(N)nc2-c2c[nH]c3ccc(Br)cc23)c2cc(Br)ccc21`, for which the growth in the assay with T-47D breast is 88%; in the assay with BT-549 breast it was 91.1%; in the assay on MDA-MB-435 melanoma, 93.7%; in the assay with SW-620 colon it was 112%; in the assay on MCF7 breast it was 90.7%; in the assay on HCT-116 colon, 98.8%. Besides, the figures for the growth in the assay with HCC-2998 colon and with KM12 colon were 114% and 99.4%, respectively.

Turning to `COc1ccc(C2CC(c3cccc(OCCCCOc4cccc(C5=NN(C(C)=O)C(c6ccc(OC)cc6)C5)c4)c3)=NN2C(C)=O)cc1` (stereo not drawn), the growth in the assay on T-47D breast was 40.1%; with BT-549 breast it was 69.8%; with MDA-MB-435 melanoma, 60.3%; in the assay with SW-620 colon it was 87.1%; in the assay with MCF7 breast, 39.9%; with HCT-116 colon it was 47.3%. For the same molecule, the growth was 83.1% in the assay on HCC-2998 colon and 70.5% with KM12 colon.

As for `Cc1ccc(NC2=C(Cl)C(=O)c3nc(C)ccc3C2=O)c(C)c1`, the growth is -46.1% (active) in the assay on T-47D breast; 62.9% in the assay on BT-549 breast; -90% (active) with MDA-MB-435 melanoma; -29.4% (active) in the assay on SW-620 colon; -64.4% (active) with MCF7 breast; -67.7% (active) in the assay on HCT-116 colon. Also, the growth in the assay on HCC-2998 colon is 64.6%; in the assay with KM12 colon, 44.9%.

For `CNC(=O)c1cc(N2CCc3cc(NC(=O)Nc4ccc(N5CCOCC5)c(C(F)(F)F)c4)ccc32)ccn1`, the growth with T-47D breast was 28.1%; in the assay on BT-549 breast it was -12.6% (active); with MDA-MB-435 melanoma it was 41.5%; in the assay on SW-620 colon, 34.6%; in the assay with MCF7 breast it was 12.4%; with HCT-116 colon it was 2.52% (active). Moreover, the growth was 22% with HCC-2998 colon and 11.1% in the assay with KM12 colon.

On to `FC(F)(F)c1cc(Br)cc(-c2cc(-c3ccc4c(c3)OCCO4)[nH]n2)c1`, for which the growth in the assay with T-47D breast was 66.4%; with BT-549 breast it was -3.55% (active); with MDA-MB-435 melanoma it was -12.3% (active); in the assay on SW-620 colon, 25.3%; with MCF7 breast, 11.4%; in the assay on HCT-116 colon, 5.67% (active). Also, the results for the growth in the assay with HCC-2998 colon and in the assay on KM12 colon were 29.1% and 12.3%, respectively.

As to `CN1CCN(Cc2ccc(NC(=O)c3cncc(C#Cc4cnc(N)nc4)c3)cc2C(F)(F)F)CC1`, the growth was 19% with T-47D breast; 38.5% in the assay on BT-549 breast; 12.9% with MDA-MB-435 melanoma; 10.4% in the assay with SW-620 colon; 27.6% in the assay with MCF7 breast; 3.4% (active) in the assay with HCT-116 colon. Also, the figures for the growth in the assay on HCC-2998 colon and in the assay on KM12 colon were 42.5% and 9.4% (active), respectively.

With `CN1CCN(Cc2ccc(NC(=O)c3cncc(C#Cc4cnc5ccc(OCC(F)F)nn45)c3)cc2C(F)(F)F)CC1`, the growth in the assay on T-47D breast was 8.64% (active); in the assay with BT-549 breast, -16.6% (active); with MDA-MB-435 melanoma it was -92.6% (active); in the assay with SW-620 colon, -49.1% (active); with MCF7 breast, -66.6% (active); in the assay on HCT-116 colon, -84.3% (active). The growth in the assay with HCC-2998 colon was -67% (active); with KM12 colon, -53.9% (active).

Regarding `CCCCN1C(=O)/C(=c2\sc3n(c2=O)C2C(NN=3)N(CC)C(=O)N2CC)c2cc(C)ccc21` (stereo not drawn), the growth is 93.8% in the assay on T-47D breast; 96.3% in the assay on BT-549 breast; 84.5% in the assay on MDA-MB-435 melanoma; 95.1% with SW-620 colon; 80% in the assay on MCF7 breast; 85.3% in the assay with HCT-116 colon. Besides, the growth is 109% in the assay with HCC-2998 colon and 94.1% in the assay with KM12 colon.

With `Brc1ccc(-c2cc(-c3ccc4c(c3)OCCO4)n[nH]2)s1`, the growth in the assay on T-47D breast was 22.5%; with BT-549 breast, 62%; in the assay with MDA-MB-435 melanoma, -38.1% (active); in the assay with SW-620 colon, 34.7%; in the assay on MCF7 breast, 7.62% (active); in the assay on HCT-116 colon, 24.7%. For the same molecule, the figures for the growth in the assay on HCC-2998 colon and in the assay with KM12 colon were 42.1% and 28.2%, respectively.

For `Brc1cccc(-c2cc(-c3cnc4c(c3)OCCO4)n[nH]2)c1`, the growth in the assay on T-47D breast is 40.2%; with BT-549 breast it was 67.3%; in the assay with MDA-MB-435 melanoma, -29.3% (active); in the assay on SW-620 colon it was 25.3%; with MCF7 breast it was 10%; with HCT-116 colon it was 27.4%. For the same molecule, the figures for the growth in the assay with HCC-2998 colon and in the assay on KM12 colon were 46.7% and 41.6%, respectively.

For the molecule `COc1ccccc1/C=C1\Oc2ccc(O)c(O)c2C1=O`, the growth in the assay with T-47D breast is 86.3%; in the assay with BT-549 breast, 89.5%; in the assay with MDA-MB-435 melanoma it was 93.4%; in the assay with SW-620 colon, 105%; in the assay with MCF7 breast it was 88.2%; in the assay on HCT-116 colon it was 83.7%. Further, the growth in the assay on HCC-2998 colon is 96.8%; in the assay on KM12 colon, 99.7%.

`COc1cccc2c1[C@H](OC)[C@]13O[C@@]1(C2=O)[C@H](O)[C@H](C)[C@@](O)(C(=O)[C@@H]1O[C@H]1C)[C@@H]3O`: the growth in the assay with T-47D breast was -11.8% (active); with BT-549 breast it was -39.6% (active); in the assay with MDA-MB-435 melanoma, -72.7% (active); with SW-620 colon, -14.7% (active); with MCF7 breast it was -21.3% (active); with HCT-116 colon, -26.8% (active). Moreover, the growth in the assay with HCC-2998 colon was -79.3% (active); in the assay with KM12 colon, -31.1% (active).

Consider `CCN(CC)c1ccc(/C=N/NC(=O)c2ccc(S(N)(=O)=O)cc2)c(O)c1`, for which the growth with T-47D breast was 30.4%; with BT-549 breast, 26.5%; in the assay on MDA-MB-435 melanoma it was 31.1%; in the assay with SW-620 colon, 35%; with MCF7 breast, 6.43% (active); with HCT-116 colon, 24.2%. Besides, the growth is 37.3% in the assay on HCC-2998 colon and 24.2% in the assay with KM12 colon.

Consider `NNc1nnc2nc(Nc3ccccc3)nc(Nc3ccc(S(N)(=O)=O)cc3)n12`, for which the growth was 109% in the assay on T-47D breast; 107% in the assay with BT-549 breast; 108% in the assay with MDA-MB-435 melanoma; 104% in the assay with SW-620 colon; 97.8% in the assay on MCF7 breast; 107% in the assay with HCT-116 colon. For the same molecule, the growth with HCC-2998 colon was 104%; with KM12 colon it was 103%.

`CCOC(=O)C1=C(C)NC(C)=C(C(=O)OC(C)C)C1c1cccc(C#N)c1` (stereo not drawn): the growth is 95.1% in the assay with T-47D breast; 126% with BT-549 breast; 104% in the assay on MDA-MB-435 melanoma; 99.2% in the assay on SW-620 colon; 94.5% with MCF7 breast; 94% in the assay on HCT-116 colon. The growth was 104% in the assay on HCC-2998 colon and 98% in the assay with KM12 colon.

With `O=C(/C=C/c1csc(Br)n1)NO`, the growth with T-47D breast is 8.14% (active); in the assay with BT-549 breast, 80.7%; in the assay with MDA-MB-435 melanoma it was 5.36% (active); with SW-620 colon it was 10.2%; in the assay on MCF7 breast, 24.6%; in the assay on HCT-116 colon it was 5.92% (active). The figures for the growth in the assay with HCC-2998 colon and in the assay with KM12 colon were 29.2% and 34.9%, respectively.
